Assay results: PubChem BioAssay AID686970 (National Center for Advancing Translational Sciences (NCATS), 2013)
About 6,000 (1.7%) of roughly 360,000 compounds were called active. About 8% were inconclusive and are not listed. Calls follow the shape of the dose curve; as a rule, active = well fitted cell-killing curve with a large enough effect; inconclusive = small, poorly fitted or top-dose-only effect, or effect the other way; inactive = flat fitted curve, though single readings scatter. What follows is part of a selection rich in actives, with near analogues and random picks from the rest.

Assay: qHTS for induction of synthetic lethality in tumor cells producing 2HG: qHTS for the HT-1080-NT fibrosarcoma cell line;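 also: NT is the 2HG producing partner of a matched IDH1 knockdown line; nearly all actives have a fitted effect of over 55% in size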;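 as to activity, negative = less viability: 0% = DMSO-treated cells and -100% = media-only wells without cells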
Details: HT-1080-NT fibrosarcoma viability, CellTiter-Glo ATP luminescence, 48 h; series mostly up to 46.1 µM; activity, negative = less viability: at the top concentration
In short: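 Viability of the 2HG-overproducing fibrosarcoma line after 48 hours of compound exposure at 37 degrees C was determined by luminescence with CellTiter-Glo, and concentration-effect curves were then fitted and categorized.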
Potency is read from the fitted curve at half-maximal effect.

| SMILES | activity, negative = less viability | Potency |
| --- | --- | --- |
| O=c1[nH]c2ccccc2n1C1CCN(CCOc2ccccc2)CC1 | -14.8% (inactive) |  |
| C[C@@H]1CN([C@H](C)CO)S(=O)(=O)c2ccc(C#CC3CCCCC3)cc2O[C@H]1CN(C)C(=O)Cc1ccncc1 | -16.2% (inactive) |  |
| CC1(C(=O)NS(=O)(=O)c2cccs2)CCN1C(=O)Cc1ccc(-c2ccccc2)cc1 (stereo not given) | 0.809% (inactive) |  |
| Cc1cc([N+](=O)[O-])c(-c2ccc(/C=N/n3cnnc3)o2)cc1Cl |  | 10 µM (active) |
| CC1(C(=O)NS(=O)(=O)c2ccccc2Cl)CCN1C(=O)c1cccc(F)c1 (stereo not given) | 16.3% (inactive) |  |
| Cc1nc2c(OCc3ccc(Cl)cc3)cccn2c1N(C)Cc1cccs1 |  | 16.4 µM (active) |
| COc1ccc(-c2c(C)cc3oc(=O)cc(-c4ccccc4)c3c2C)cc1OC | 7.56% (inactive) |  |
| COc1ccc(C(O)c2nc(-c3ccc4c(c3)OCO4)cs2)cc1 (stereo not given) | 4.1% (inactive) |  |
| CCOCCCn1c(NN)nc2ccccc2c1=O | 1.83% (inactive) |  |
| O=C(O)C1CCCN1c1nc(Cl)ccc1[N+](=O)[O-] (stereo not given) | 2.51% (inactive) |  |
| CCC(Oc1ccccc1)C(=O)OCC(=O)Nc1c(C)nn(-c2ccccc2)c1C (stereo not given) | 13.5% (inactive) |  |
| Oc1ccc(/C=N/N(Cc2ccccc2)c2ccccc2)cc1 |  | 20.6 µM (active) |
| COc1ccc(C(C(=O)Nc2c(C)cccc2C)N2CCN(c3ccc(C)cc3)CC2)cc1 (stereo not given) | 14.4% (inactive) |  |
| Cc1cccc(-n2ncc3c(=O)[nH]c(SCC(=O)Nc4cc(C)on4)nc32)c1 | 9.3% (inactive) |  |
| O=C(C(=O)N1CCC(c2ccccc2)CC1)c1ccccc1 | 15.2% (inactive) |  |
| CC(=O)c1ccc(Nc2nc(C(N)c3ccccc3)cs2)cc1 (stereo not given) | -1.4% (inactive) |  |
| Cc1ccc(-n2c(SCC(=O)NCCC3=CCCCC3)nc3n[nH]c(C)c3c2=N)cc1Cl |  | 23.1 µM (active) |
| O=C1CCC(=O)N1CCC(=O)N(C(=O)NC1CCCCC1)C1CCCCC1 | 2.37% (inactive) |  |
| O=C(CCC(=O)OCc1ccc(Cl)cc1)Nc1ccccc1 | 8.34% (inactive) |  |
| COc1cccc(C(=O)Nc2ccc(N3CCN(C(=O)c4ccco4)CC3)cc2)c1 |  | 23.1 µM (active) |
| Cc1nc2ccccn2c(=O)c1NC(=O)c1ccc(Br)o1 | -0.505% (inactive) |  |
| COc1ccc(/C=N/Nc2ccccc2C(=O)O)cc1 | -4.06% (inactive) |  |
| COc1ccc(C(=O)NCC[N+](C)(C)C)cc1 | 21.8% (inactive) |  |
| COc1ccc(OC)c(NC(=O)N[C@H](Cc2ccccc2)C(=O)NN)c1 | -17.7% (inactive) |  |
| COc1ccc(-c2ccc(CN3C(C(C)C)C(=O)N(Cc4cn(CC5CCCCC5)nn4)CCS3(=O)=O)cc2)cn1 (stereo not given) | 0.744% (inactive) |  |
